PAX8 reporter: PAX8 transcriptional activity inhibition; inhibition, % at 12.6 µM; RMG-I TPO-luciferase reporter, SteadyGlo, 24 h; 360,000 tested, 1.2% active;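 active = mean replicate inhibition at least 60% with every replicate also reaching 60%; inconclusive = only one of the two criteria is met; inactive = mean below 60% and not all replicates reaching 60%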;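 also: luciferase light reporting Pax8 driven TPO promoter activity; plate controls were median of neutral control wells for no effect and mitoxantrone controls for full effect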
MITF TRPM1 inh: MITF TRPM1 promoter inhibition in SK-MEL-5 cells; inhibition, % at 12.5 µM; 330,000 tested, 0.83% active; SK-MEL-5 TRPM1 promoter luciferase, 24 h;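 active = mean inhibition across replicates of 60% or more, whatever share of single replicates reaches that level; inconclusive = some that reach 60%, reason not given; inactive = mean inhibition across replicates below 60%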
Shn3 inh set2: inhibitors of Schnurri-3 3'UTR reporter in osteoblasts; Clone20 osteoblast Shn3 3'UTR firefly luciferase, 24 h; inhibition, % at 12.5 µM; 360,000 tested, 0.52% active; AID 588674;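 active = mean inhibition of at least 75% with every replicate also reaching 75%; inconclusive = mean inhibition at least 75% but some replicate below; inactive = mean inhibition below 75%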;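 also: 0% = median of neutral control wells and 100% = pilot-screen positive control compound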
EWS-Fli block: EWS/Fli transcriptional activity inhibition | A673 NR0B1-luciferase reporter, viability-normalised | inhibition, % at 12.6 µM | 350,000 tested, 0.67% active | AID 651661;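 active = mean inhibition of at least 50% after viability correction, with every replicate also passing that limit; inconclusive = mean reaches 50% but only one of two replicates passes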;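 also: firefly luciferase signal divided by Alamar Blue viability fluorescence both relative to DMSO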
Peg3 prom inh: inhibitors of Peg3 promoter | HeLa PEG-Prom luciferase reporter, luminescence, overnight | inhibition, % at 20 µM | 360,000 tested, 1.7% active | AID 588405;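 active = inhibition of at least 50% at 20 µM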
ABHD5-PLIN5 inh: inhibitors of human ABHD5-perilipin-5 interaction | Split G. princeps luciferase complementation, luminescence, 4 h | inhibition, % at 4 µM | 360,000 tested, 0.78% active;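 active = inhibition above the mean inhibition across every tested compound plus 3 SD, cut at about 22% in these data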;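 also: 0% = DMSO only wells and the 100% control is not disclosed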
* hit, by the source's call; ? = inconclusive; . = no result given. Only some compounds are listed: those with a hit (about 3% of all), similar ones and a draw of the others.

SMILES	PAX8 reporter	MITF TRPM1 inh	Shn3 inh set2	EWS-Fli block	Peg3 prom inh	ABHD5-PLIN5 inh
N#Cc1ccc(-c2ccc(OCC(=O)Nc3cccnc3)cc2)cc1	-13	-12	89*	.	-22	0
COc1ccccc1C(=O)Nc1ccc2c(c1)OC[C@H](C)N(C(C)=O)C[C@H](C)[C@H](OC)CN(C)C2=O	4	.	.	10	.	.
COC(=O)C[C@H]1CC[C@@H]2[C@H](COc3ccc(NS(=O)(=O)c4cccc(F)c4)cc3C(=O)N2C)O1	7	.	.	11	.	.
O=C(Nc1nc(-c2ccccn2)cs1)c1ccc(Cl)s1	38	55	90*	3	-137	8
C[C@H]1CCCCO[C@H](CN(C)S(=O)(=O)c2ccc(Cl)cc2)[C@@H](C)CN([C@@H](C)CO)C(=O)c2cc(NS(=O)(=O)c3cccs3)ccc2O1	68*	.	.	26	.	.
CC(=O)c1ccc(N2CCN(C(=O)c3cc(-c4cccnc4)nc4ccc(Br)cc34)CC2)cc1	26	-5	4	-34	16	0
COc1ccccc1CNc1ccc2nnc(CCNC(=O)c3ccccc3)n2n1	-4	0	1	2	6	2
C[C@@H]1CCCCO[C@H](CN(C)C(=O)Nc2ccc(C(F)(F)F)cc2)[C@H](C)CN([C@@H](C)CO)C(=O)c2cc(NC(=O)Nc3ccc(C(F)(F)F)cc3)ccc2O1	-1	.	.	-14	.	.
Nc1nc(N)c2cc(S(=O)(=O)c3ccc4ccccc4c3)ccc2n1	-12	.	85*	40	14	-5
O=C(O)C1=C[C@@H](c2ccc3c(c2)Cc2ccccc2-3)C[C@@H](OCCCCO)O1	-214	.	.	-45	.	.
CCN1CCN(c2ccc(S(=O)(=O)N3CCCCC3)cc2NC(=O)/C=C/c2ccc(OC(F)F)cc2)CC1	33	-20	-3	21	96*	15
Oc1c(Br)cc(Br)cc1/C=N/Nc1ccc(Cl)nn1	-11	66*	95*	16	48	-6
Cn1ccsc1=NC(=O)c1ccc(S(C)(=O)=O)c([N+](=O)[O-])c1	.	19	25	-8	78*	4
CCN(CC)CCCN(C(=O)c1ccco1)c1nc(-c2ccc(Cl)cc2)cs1	13	-7	5	36	64*	13
COc1ccc(-c2cnc3c(NC=O)cc(-c4ccc(F)cc4)cn23)cc1OC	69*	.	15	34	7	10
CC#CCN1c2ccccc2[C@]23C[C@@H](C(=O)OC)N(C(=O)OCC)C2=NC(C(=O)OC)=C(C(=O)OC)[C@H]13	6	0	-1	-1	-5	18
C=C1C(=O)C23CCC4C(C)(C(=O)OC)CCCC4(C)C2CCC1(O)C3 (stereo not drawn)	134*	117*	96*	56*	101*	72*
O=C(NCc1ccco1)c1ccccc1-c1ccccc1	8	-3	19	.	16	-7
N#CCC(=O)N/N=C\c1cccc(OC/C=C/c2ccccc2)c1	-16	10	-6	-42	52*	-6
Cc1cc(C)cc(N=c2c([N+](=O)[O-])nn(-c3ccc4c(c3)OCCO4)n2O)c1	100*	7	-7	-8	-59	-1
Cn1c(=O)c2[nH]c(CCCCc3nc4ccccc4[nH]3)nc2n(C)c1=O	2	11	6	-16	0	-3
CC(O)C(NS(=O)(=O)c1ccc(Cl)cc1)C(=O)OCC(=O)c1ccc2c(c1)NC(=O)CO2 (stereo not drawn)	-12	14	-9	-1	-8	0
C[C@@H]1CN([C@@H](C)CO)C(=O)c2cc(N(C)C)ccc2O[C@@H](C)CCCCO[C@H]1CN(C)S(=O)(=O)c1ccc(F)cc1	88*	.	.	0	.	.
CN(C)C(=O)c1ccc(-c2ccc3c(c2)[C@@H]2[C@@H](CCN2C(=O)C2CCOCC2)[C@@H](CO)N3C)cc1	-18	.	.	-17	.	.
Cc1noc(C)c1S(=O)(=O)N(C)C[C@@H]1OCCCC[C@@H](C)Oc2ccc(NS(=O)(=O)c3ccc(Cl)cc3)cc2C(=O)N([C@H](C)CO)C[C@H]1C	24	.	.	13	.	.
O=C(NCCCN1CCCC1)c1cc2c(Cl)nc3ccccc3c2s1	-12	-4	8	5	7	12
Cc1cc(C(=O)Nc2cccc3c2O[C@H](CN(C)C(=O)Nc2ccc4c(c2)OCO4)[C@@H](C)CN([C@@H](C)CO)C3=O)n(C)n1	.	.	.	-2	.	.
